Here are results for five molecules from ChEMBL document CHEMBL1961873, “Compounds: GSK PKIS; Assays: Nanosyn kinase panel” (2012).

Assay [1] has as its target T1, Tyrosine-protein kinase ITK/TSK (Homo sapiens) (UniProt Q08881).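 Further: values are mean percent inhibition of ITK from the GSK PKIS screen.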
T1 sequence (whole entry): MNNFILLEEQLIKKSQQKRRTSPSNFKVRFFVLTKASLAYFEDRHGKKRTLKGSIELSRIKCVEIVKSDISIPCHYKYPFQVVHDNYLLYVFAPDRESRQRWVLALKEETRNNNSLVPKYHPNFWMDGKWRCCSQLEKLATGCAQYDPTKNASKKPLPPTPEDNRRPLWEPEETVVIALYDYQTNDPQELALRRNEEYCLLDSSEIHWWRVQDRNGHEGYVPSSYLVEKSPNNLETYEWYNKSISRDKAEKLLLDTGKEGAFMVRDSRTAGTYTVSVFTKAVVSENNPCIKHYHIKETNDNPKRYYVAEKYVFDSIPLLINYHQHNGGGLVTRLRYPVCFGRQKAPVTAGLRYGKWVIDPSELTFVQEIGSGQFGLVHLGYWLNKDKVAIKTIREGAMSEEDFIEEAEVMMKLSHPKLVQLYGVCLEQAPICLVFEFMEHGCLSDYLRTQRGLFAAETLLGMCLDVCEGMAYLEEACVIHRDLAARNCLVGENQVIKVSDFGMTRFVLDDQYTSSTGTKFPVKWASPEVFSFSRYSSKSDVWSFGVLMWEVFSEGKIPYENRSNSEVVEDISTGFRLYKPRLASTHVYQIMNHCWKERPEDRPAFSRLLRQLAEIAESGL
The settings on record: at 1 µM.

The target in assay [2] is Tyrosine-protein kinase JAK1 (Homo sapiens) (UniProt P23458). The following applies: at 0.1 µM.
Sequence of Tyrosine-protein kinase JAK1 (Homo sapiens) (P23458 whole entry): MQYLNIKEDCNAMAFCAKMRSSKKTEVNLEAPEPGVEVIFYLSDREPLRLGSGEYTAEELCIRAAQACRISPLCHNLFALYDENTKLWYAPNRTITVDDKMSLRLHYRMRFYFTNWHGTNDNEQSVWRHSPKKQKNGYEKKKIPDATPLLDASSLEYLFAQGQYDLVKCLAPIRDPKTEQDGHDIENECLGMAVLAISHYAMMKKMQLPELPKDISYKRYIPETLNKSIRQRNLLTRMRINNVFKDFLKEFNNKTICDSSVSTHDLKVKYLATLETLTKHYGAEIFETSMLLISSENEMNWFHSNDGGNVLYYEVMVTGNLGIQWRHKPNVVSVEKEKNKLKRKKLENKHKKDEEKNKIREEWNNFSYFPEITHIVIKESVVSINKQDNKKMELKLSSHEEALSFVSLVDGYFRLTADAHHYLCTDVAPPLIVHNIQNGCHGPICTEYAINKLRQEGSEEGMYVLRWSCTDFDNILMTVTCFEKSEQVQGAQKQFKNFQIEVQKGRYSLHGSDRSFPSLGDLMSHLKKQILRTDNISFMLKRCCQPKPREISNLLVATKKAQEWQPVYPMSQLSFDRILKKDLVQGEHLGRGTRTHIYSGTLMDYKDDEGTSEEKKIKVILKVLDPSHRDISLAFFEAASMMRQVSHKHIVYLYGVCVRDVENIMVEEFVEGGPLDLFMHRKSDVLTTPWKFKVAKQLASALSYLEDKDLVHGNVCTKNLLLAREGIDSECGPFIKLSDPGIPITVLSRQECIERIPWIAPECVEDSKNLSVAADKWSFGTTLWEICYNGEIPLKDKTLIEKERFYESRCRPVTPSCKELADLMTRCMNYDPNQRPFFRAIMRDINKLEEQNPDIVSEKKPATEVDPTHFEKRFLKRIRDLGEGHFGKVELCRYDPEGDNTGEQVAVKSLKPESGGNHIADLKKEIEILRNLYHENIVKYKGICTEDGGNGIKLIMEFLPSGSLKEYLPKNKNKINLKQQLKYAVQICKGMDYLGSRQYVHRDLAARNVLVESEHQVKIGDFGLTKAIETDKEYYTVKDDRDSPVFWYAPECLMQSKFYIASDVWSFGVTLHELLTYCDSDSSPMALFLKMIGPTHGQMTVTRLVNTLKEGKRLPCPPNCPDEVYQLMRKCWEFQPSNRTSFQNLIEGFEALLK
Assay [3] shares this target. The settings on record: at 1 µM.
Assay [4] has as its target Tyrosine-protein kinase JAK2 (Homo sapiens) (UniProt O60674). The settings on record: at 0.1 µM.
For assay [5] the target is unchanged. The settings on record: at 1 µM.
The target of assay [6] is T2, Tyrosine-protein kinase JAK3 (Homo sapiens) (UniProt P52333).
T2 sequence (whole entry): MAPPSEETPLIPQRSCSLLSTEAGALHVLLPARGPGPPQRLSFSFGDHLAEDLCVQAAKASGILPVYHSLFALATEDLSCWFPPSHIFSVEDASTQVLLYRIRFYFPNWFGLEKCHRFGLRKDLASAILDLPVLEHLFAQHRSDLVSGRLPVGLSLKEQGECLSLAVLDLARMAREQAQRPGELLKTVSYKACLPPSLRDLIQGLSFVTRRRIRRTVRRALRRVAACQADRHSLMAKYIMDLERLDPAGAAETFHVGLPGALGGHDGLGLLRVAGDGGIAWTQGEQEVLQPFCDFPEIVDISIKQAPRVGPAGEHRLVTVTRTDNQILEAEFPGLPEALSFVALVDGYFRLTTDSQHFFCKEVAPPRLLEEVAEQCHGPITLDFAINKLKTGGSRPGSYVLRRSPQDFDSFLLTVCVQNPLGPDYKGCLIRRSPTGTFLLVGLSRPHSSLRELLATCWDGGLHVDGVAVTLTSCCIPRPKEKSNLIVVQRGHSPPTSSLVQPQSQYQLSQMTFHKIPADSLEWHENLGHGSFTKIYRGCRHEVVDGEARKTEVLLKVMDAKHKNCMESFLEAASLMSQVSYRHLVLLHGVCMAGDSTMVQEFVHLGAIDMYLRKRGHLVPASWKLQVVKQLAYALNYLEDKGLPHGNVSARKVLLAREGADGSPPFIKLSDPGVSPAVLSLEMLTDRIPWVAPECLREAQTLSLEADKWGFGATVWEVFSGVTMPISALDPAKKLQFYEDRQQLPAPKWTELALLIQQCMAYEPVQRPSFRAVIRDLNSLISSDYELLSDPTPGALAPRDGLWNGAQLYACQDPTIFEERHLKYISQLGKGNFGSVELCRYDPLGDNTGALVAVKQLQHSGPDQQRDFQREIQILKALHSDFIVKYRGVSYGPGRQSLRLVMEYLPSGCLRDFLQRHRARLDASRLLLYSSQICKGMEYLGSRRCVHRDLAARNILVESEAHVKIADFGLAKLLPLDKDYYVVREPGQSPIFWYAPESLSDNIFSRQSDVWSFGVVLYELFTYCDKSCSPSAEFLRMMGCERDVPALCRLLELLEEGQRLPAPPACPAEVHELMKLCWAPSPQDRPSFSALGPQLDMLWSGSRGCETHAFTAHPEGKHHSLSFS
The settings on record: at 0.1 µM.

For assay [7], the target named is T2, Tyrosine-protein kinase JAK3 (Homo sapiens). The following applies: at 1 µM.
Assay [8] concerns the target Vascular endothelial growth factor receptor 2 (Homo sapiens) (UniProt P35968). The settings on record: at 0.1 µM.
For assay [9] the target is unchanged. The settings on record: at 1 µM.
The target in assay [10] is Mast/stem cell growth factor receptor Kit (Homo sapiens) (UniProt P10721). The settings on record: at 0.1 µM.
Sequence of Mast/stem cell growth factor receptor Kit (Homo sapiens) (P10721 whole entry): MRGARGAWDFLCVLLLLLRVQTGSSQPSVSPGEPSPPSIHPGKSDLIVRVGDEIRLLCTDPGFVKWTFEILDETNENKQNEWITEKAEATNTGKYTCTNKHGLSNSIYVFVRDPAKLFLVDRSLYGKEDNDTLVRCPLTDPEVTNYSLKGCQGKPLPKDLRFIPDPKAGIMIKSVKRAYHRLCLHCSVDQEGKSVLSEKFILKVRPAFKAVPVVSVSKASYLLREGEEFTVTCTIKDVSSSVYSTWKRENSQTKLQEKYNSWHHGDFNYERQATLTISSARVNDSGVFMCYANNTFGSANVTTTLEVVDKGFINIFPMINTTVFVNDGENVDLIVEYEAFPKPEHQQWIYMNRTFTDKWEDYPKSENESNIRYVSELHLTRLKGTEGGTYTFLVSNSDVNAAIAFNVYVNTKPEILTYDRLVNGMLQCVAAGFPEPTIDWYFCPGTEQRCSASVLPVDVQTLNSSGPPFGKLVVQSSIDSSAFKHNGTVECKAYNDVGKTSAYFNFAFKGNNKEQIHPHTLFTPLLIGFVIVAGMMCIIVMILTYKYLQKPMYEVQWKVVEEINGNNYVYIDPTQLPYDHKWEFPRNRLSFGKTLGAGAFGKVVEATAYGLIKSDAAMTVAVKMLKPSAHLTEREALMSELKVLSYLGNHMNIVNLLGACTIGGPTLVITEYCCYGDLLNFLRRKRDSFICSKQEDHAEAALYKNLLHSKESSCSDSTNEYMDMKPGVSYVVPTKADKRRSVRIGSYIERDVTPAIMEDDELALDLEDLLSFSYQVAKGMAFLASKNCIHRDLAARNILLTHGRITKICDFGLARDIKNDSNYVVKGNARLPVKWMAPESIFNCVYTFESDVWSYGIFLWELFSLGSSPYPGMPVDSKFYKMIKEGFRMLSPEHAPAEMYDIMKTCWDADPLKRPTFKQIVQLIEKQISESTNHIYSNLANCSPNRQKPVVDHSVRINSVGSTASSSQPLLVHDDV
For assay [11] the target is unchanged. The following applies: at 1 µM.
Assay [12] relates to Mast/stem cell growth factor receptor Kit (Homo sapiens), P10721 [D816V]. The following applies: at 0.1 µM.
Sequence of Mast/stem cell growth factor receptor Kit (Homo sapiens), P10721 [D816V] (P10721 whole entry D816V): as the sequence (P10721 whole entry) above, with D816V counted along it
Assay [13] has the same test system. The following applies: at 1 µM.
Assay [14] concerns Mast/stem cell growth factor receptor Kit (Homo sapiens), P10721 [T670I]. The settings on record: at 0.1 µM.
Sequence of Mast/stem cell growth factor receptor Kit (Homo sapiens), P10721 [T670I] (P10721 whole entry T670I): as the sequence (P10721 whole entry) above, with T670I counted along it
The test system is the same in assay [15]. The following applies: at 1 µM.
In assay [16] the test system is Mast/stem cell growth factor receptor Kit (Homo sapiens), P10721 [V560G]. The following applies: at 0.1 µM.
Sequence of Mast/stem cell growth factor receptor Kit (Homo sapiens), P10721 [V560G] (P10721 whole entry V560G): as the sequence (P10721 whole entry) above, with V560G counted along it
For assay [17] the test system is unchanged. The settings on record: at 1 µM.
For assay [18], the target named is Tyrosine-protein kinase Lck (Homo sapiens) (UniProt P06239). The following applies: at 0.1 µM.
For assay [19] the target is unchanged. The settings on record: at 1 µM.
Assay [20] has as its target Leukocyte tyrosine kinase receptor (Homo sapiens) (UniProt P29376). The settings on record: at 0.1 µM.

Each structure is given as a SMILES string.

Sequence of Vascular endothelial growth factor receptor 2 (Homo sapiens) (P35968 whole entry): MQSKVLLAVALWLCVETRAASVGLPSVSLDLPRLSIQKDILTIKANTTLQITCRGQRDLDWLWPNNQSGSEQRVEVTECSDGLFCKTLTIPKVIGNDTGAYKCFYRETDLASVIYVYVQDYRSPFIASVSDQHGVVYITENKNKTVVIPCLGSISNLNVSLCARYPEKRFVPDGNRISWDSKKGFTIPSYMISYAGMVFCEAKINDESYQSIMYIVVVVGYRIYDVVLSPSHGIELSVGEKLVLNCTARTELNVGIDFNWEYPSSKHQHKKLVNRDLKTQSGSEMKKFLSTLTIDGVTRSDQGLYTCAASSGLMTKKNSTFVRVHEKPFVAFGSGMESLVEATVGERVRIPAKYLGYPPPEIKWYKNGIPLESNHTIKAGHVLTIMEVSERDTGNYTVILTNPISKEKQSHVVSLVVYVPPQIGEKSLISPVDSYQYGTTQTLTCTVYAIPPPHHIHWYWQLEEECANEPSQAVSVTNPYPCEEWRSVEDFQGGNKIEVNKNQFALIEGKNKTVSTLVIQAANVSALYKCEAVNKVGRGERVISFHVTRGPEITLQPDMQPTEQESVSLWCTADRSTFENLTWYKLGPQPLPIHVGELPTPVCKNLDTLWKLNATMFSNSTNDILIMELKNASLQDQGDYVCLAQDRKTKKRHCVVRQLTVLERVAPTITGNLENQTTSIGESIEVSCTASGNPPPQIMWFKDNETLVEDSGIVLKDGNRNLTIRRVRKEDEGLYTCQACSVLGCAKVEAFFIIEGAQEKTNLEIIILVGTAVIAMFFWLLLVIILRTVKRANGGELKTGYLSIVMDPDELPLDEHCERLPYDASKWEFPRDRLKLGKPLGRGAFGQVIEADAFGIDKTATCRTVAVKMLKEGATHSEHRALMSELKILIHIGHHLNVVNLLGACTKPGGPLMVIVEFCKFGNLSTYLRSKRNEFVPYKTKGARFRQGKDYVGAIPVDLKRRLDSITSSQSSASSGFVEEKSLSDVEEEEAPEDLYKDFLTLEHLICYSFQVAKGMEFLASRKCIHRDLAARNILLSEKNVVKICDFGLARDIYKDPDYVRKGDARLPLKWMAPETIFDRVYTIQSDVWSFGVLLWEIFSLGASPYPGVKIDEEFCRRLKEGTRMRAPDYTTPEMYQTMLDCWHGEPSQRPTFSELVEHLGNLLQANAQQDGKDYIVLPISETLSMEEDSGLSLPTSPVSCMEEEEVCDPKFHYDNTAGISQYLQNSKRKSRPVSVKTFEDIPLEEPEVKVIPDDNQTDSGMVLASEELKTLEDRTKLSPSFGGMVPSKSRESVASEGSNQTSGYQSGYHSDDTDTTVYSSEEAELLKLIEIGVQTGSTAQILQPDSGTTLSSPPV
Sequence of Tyrosine-protein kinase JAK2 (Homo sapiens) (O60674 whole entry): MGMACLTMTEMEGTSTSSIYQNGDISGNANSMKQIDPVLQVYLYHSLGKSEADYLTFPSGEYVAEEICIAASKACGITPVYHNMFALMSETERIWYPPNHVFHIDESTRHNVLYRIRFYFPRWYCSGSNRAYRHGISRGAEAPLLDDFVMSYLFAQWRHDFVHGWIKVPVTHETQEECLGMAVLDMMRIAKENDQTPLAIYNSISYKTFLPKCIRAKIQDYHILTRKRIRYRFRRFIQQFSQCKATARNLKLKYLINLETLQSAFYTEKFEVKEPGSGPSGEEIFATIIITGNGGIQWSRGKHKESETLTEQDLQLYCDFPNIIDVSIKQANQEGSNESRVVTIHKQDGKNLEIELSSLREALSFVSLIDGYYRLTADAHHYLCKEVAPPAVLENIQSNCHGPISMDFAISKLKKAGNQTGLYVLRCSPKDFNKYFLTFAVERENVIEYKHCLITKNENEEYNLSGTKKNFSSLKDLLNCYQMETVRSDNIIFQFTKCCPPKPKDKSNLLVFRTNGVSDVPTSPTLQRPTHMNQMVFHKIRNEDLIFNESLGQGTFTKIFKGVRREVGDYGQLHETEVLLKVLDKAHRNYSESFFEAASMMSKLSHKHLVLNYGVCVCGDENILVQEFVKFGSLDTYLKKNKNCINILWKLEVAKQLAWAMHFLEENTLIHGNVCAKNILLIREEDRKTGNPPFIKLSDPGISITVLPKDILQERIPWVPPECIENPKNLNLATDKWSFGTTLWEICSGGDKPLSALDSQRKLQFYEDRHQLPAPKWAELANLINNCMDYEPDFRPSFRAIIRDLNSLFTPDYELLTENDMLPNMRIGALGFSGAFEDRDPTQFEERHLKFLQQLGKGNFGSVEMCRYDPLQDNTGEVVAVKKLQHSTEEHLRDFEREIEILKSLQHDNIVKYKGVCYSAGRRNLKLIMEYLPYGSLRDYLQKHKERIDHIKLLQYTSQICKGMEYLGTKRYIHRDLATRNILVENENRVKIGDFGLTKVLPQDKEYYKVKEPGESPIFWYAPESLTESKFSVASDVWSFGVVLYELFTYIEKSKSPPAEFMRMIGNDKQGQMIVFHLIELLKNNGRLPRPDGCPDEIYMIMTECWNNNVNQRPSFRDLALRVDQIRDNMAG

Regarding `CC(C)c1ccc2c(c1)NC(=O)/C2=N/Nc1ccc(S(N)(=O)=O)cc1`, the inhibition (in general, the drop in the measured response relative to a control, in per cent) in assay [1] was 2.46%; in assay [2], -0.53%; in assay [3] it was 0.94%; in assay [4], -1.94%; in assay [5], -0.2%; in assay [6] it was -0.51%. The inhibition in [7] is 1.08%; in [8], 1.26%; in assay [9], 4.21%; in assay [10], 7.67%; in assay [11], 31.5%; in assay [12], -0.12%. Besides, the inhibition in [13] was 1.26%; in assay [14], 0.1%; in assay [15], 5.91%; in [16], 9.17%; in assay [17] it was 19.4%; in [18], 1.79%. The inhibition in [19] was found to be 8.63%; in [20], 1.63%.

For the molecule `O=C1Nc2ccc(-c3cccnc3)cc2C1=Cc1cc(Br)c(O)c(Br)c1`, the inhibition is 2.67% in [1]; 2.38% in [2]; 1.97% in [3]; 1.07% in assay [4]; 3.68% in assay [5]; -1.1% in assay [6]. The inhibition in assay [7] stood at 15.8%; in [8], 4.5%; in assay [9] it was 10.1%; in assay [10], 3.48%; in assay [11], 3.66%; in assay [12], 3.44%. Also, the inhibition was 2.96% in assay [13]; 3.51% in [14]; 0.52% in assay [15]; 0.16% in assay [16]; 2.16% in assay [17]; 3.31% in assay [18]. For the same molecule, the results for the inhibition in [19] and in assay [20] were 13.2% and 4.94%, respectively.

For the molecule `NS(=O)(=O)c1cccc(-c2cc3ccncc3cc2OCc2ccccc2)c1`, the inhibition in assay [1] was 3.72%; in assay [2] it was 0.51%; in [3], 2.7%; in assay [4] it was 1.82%; in [5] it was 0.92%; in assay [6] it was -0.33%. Moreover, the inhibition in [7] was 0.81%; in assay [8], 13.4%; in [9], 17.1%; in assay [10], 6.67%; in [11] it was 8.38%; in assay [12], 6.43%. The inhibition in [13] was 5.87%; in assay [14], 2.04%; in [15], 1.1%; in [16], 3.77%; in [17], 9.47%; in assay [18], 2.52%. The inhibition in assay [19] came out at 5.46%; in assay [20] it was 2.44%.

As to `COc1cccc(-n2ncc3c(N/N=C/c4ccc(C)cc4)ncnc32)c1`, the inhibition is 3.5% in assay [1]; 5.68% in assay [2]; 3.83% in assay [3]; 1.5% in [4]; 1.98% in assay [5]; -0.38% in [6]. The inhibition in [7] amounted to 1.11%; in [8], 6.36%; in [9] it was 19.1%; in assay [10], 6.06%; in assay [11], 10.6%; in [12] it was 2.8%. In addition, the inhibition in assay [13] was 6.2%; in [14], 0.52%; in assay [15] it was 4.07%; in [16] it was -2.84%; in assay [17] it was -2.13%; in assay [18], 7.28%. In addition, the inhibition in [19] came out at 21.3%; in [20], 4.23%.

For the molecule `N#Cc1cccc(Nc2nccc(-c3cnn4ncccc34)n2)c1`, the inhibition came out at 21.1% in [1]; 2.54% in assay [2]; 14.9% in assay [3]; 2.15% in assay [4]; 22.1% in assay [5]; 5.73% in assay [6]. Moreover, the inhibition in assay [7] was determined as 36.2%; in assay [8], 12.1%; in [9], 43.9%; in assay [10], 78.3%; in [11], 100%; in assay [12] it was 4.4%. The inhibition in assay [13] turned out to be 9.63%; in assay [14], 32.2%; in assay [15], 88.5%; in assay [16] it was 24.4%; in assay [17] it was 71.6%; in [18], 4.61%. Moreover, the inhibition was determined as 18.3% in assay [19] and 6.31% in [20].
